Compounds without any hit were thinned out: in the full panel of roughly 79,000, 15% have a hit. Calls of active or inactive are those of the source. Cut-off read from the data, not from the text of the source: active = growth inhibition above about 70%; inactive = the rest.
Experiment: NCI Yeast Anticancer Drug Screen. Data for the sgs1 strain (AID 173);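 note: 0% = growth of vehicle-only control cultures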
Conditions: S. cerevisiae sgs1 mutant, stronger effect = higher value
Method: Growth inhibition of yeast strains with defined genetic alterations is measured as a screen for potential anti-cancer activity. Selected strains with alterations in DNA damage repair or cell cycle control were exposed to compounds and growth inhibition was measured relative to vehicle treated controls. The strain used in this assay is sgs1

Measured: growth inhibition

CC(=O)c1cc2c(Cl)cc(Cl)cc2oc1=O
inactive: at 1.2 µM -31% | at 3.7 µM -40% | at 11.0 µM -29% | at 33.0 µM -15% | at 100.0 µM -42%

ClCCn1c(CCl)nc2ccc(Cl)cc21
inactive: at 1.2 µM -19% | at 3.7 µM -31% | at 11.0 µM 10% | at 33.0 µM 60%
active: at 100.0 µM 98%

COC(=O)c1ccc2c(c1)Cc1ccccc1-2
inactive: at 1.2 µM -3% | at 3.7 µM -4% | at 11.0 µM -1% | at 33.0 µM 3% | at 100.0 µM 17%

CC(=O)Oc1ccc(C(=O)c2ccccc2)c(O)c1
active: at 100.0 µM 96%
inactive: at 1.2 µM 6% | at 3.7 µM 10% | at 11.0 µM 13% | at 33.0 µM 46%

O=C1C(Cl)=C(Cl)C(Cl)(Cl)C(Cl)C1(Cl)Cl (stereo not given)
active: at 11.0 µM 81% | at 33.0 µM 100% | at 100.0 µM 99%
inactive: at 1.2 µM -7% | at 3.7 µM 36%

CCn1ncc(N=O)c1N
inactive: at 1.2 µM 5% | at 3.7 µM 16% | at 11.0 µM 26% | at 33.0 µM 39% | at 100.0 µM 61%

O=C(/C=C/c1cccc(Br)c1)c1ccc(Cl)cc1
active: at 100.0 µM 73%
inactive: at 1.2 µM -67% | at 3.7 µM -42% | at 11.0 µM -7% | at 33.0 µM 31%

O=C(O)c1[nH]c(=O)c2ccccc2c1Nc1ccccc1
inactive: at 1.2 µM -7% | at 3.7 µM -3% | at 11.0 µM 1% | at 33.0 µM 1% | at 100.0 µM 2%

From PubChem BioAssay (NCI)
